Screens as filed in PubChem.
Lassa entry inh: qHTS for Inhibitors of binding or entry into cells for Lassa Virus. Potency, µM (highest dose often 37.9 µM), without a hit: top-dose activity change, negative = inhibition, actives largely listed as inhibitors. Lassa virus pseudotype entry inhibition, cell reporter. actives 1.2% (n = 300,000); calls by dose curve; tested in HEK293 cells; also: potency is read from the fitted curve at half-maximal effect; % is scaled to controls: 0 for no effect and ±100 for the full control effect; nearly all actives have a fitted effect of over 50% in size
Shiga inhibitor: A qHTS for Small Molecule Inhibitors of Shiga Toxin; Vero cells, Shiga toxin protein synthesis inhibition reporter; actives 9.2% (n = 290,000); inhibition, % at 38.7 µM; in the data active = inhibition mostly above about 28%, no sharp cut-off; inactive = mostly below about 43%; also: 0% is about no effect
FMDV inh: High Throughput Screening for Foot and Mouth Disease Virus Antivirals | Potency, µM (top dose mostly 57.9 µM), inactives show at the highest dose activity change, negative = inhibition, actives largely listed as inhibitors | FMDV antiviral cell-based qHTS | actives 1.2% (n = 410,000); calls by dose curve; tested in HEK293T cells; also: read-out not given here; potency is read from the fitted curve at half-maximal effect; % is scaled to controls: 0 for no effect and ±100 for the full control effect; nearly all actives have a fitted effect of over 45% in size
CHX counter: Cycloheximide Counterscreen for Small Molecule Inhibitors of Shiga Toxin; cell reporter, cycloheximide protein synthesis inhibition counterscreen; max response, %; actives 12% (n = 300,000); in the data active = max response mostly above about 13%, no sharp cut-off; inactive = mostly below about 14%; also: read at 38.3 µM for the half of the compounds with a filed dose; 0% is about no effect
Marburg entry inh: qHTS for inhibitors of binding or entry into cells for Marburg Virus; Marburg virus pseudotyped entry inhibition, cell reporter; actives 1.8% (n = 300,000); Potency, µM (titrated, usually from 37.8 µM), for inactives: at the highest dose activity change, negative = inhibition, actives largely listed as inhibitors; calls by dose curve; tested in HEK293 cells; also: potency is read from the fitted curve at half-maximal effect; % is scaled to controls: 0 for no effect and ±100 for the full control effect
HCV inhibitor: qHTS Assay for Inhibitors of Hepatitis C Virus (HCV) | Huh7.5.1 HCVcc-Cre infection, luciferase reporter, 44 h | Potency, µM (doses to about 41.8 µM), for inactives: at the top dose activity change, negative = inhibition, most hits filed as inhibitors | actives 3.4% (n = 340,000); active = well fitted inhibition curve with a large enough effect; inconclusive = small, poorly fitted or top-dose-only effect, or another doubt; inactive = no such curve, though single readings can be large or run the other way; also: potency is read from the fitted curve at half-maximal effect; % is scaled to controls: 0 for no effect and ±100 for the full control effect
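Luciferase read-out (15 sec integration) after a 15 min room-temperature substrate step quantifies HCVcc-Cre infection. Cells, 1,000 per well, had compound added 4 h post-plating, then virus at ~0.5 moi, and were cultured 44 h.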
* = called active by the depositor; [ ] = another dose, or the depositor's remark. This is a sample that favours compounds with a hit; in the whole collection about 13% have one here.

How did CN(C)CCCNC(=O)C(=O)NCC1OCCN1S(=O)(=O)c1cc(F)ccc1F (configuration not stated) do in these assays?
Lassa entry inh: -6%; FMDV inh: -6%; Marburg entry inh: 19%; HCV inhibitor: 16%

How did O=C(c1cc2nc(-c3cccs3)cc(C(F)(F)F)n2n1)N1CCCc2ccccc21 do in these assays?
Lassa entry inh: inconclusive; Shiga inhibitor: 26; FMDV inh: 0%; CHX counter: 20*; Marburg entry inh: inconclusive; HCV inhibitor: 10µM*

What do the screens show for `CCCC[n+]1cc(/N=C(\[O-])OC)on1`?
Lassa entry inh: -2%; Shiga inhibitor: -7; FMDV inh: 11%; CHX counter: -1; Marburg entry inh: 6%[46.1 µM]; HCV inhibitor: -2%

How did O=C(c1cc2nc(-c3cccs3)cc(C(F)(F)Cl)n2n1)N1CCCc2ccccc21 do in these assays?
Lassa entry inh: -3%; Shiga inhibitor: 47; CHX counter: 14; Marburg entry inh: inconclusive; HCV inhibitor: 7.1µM*

How did COc1ccc(NC(=O)Nc2cccc3ccccc23)c(OC)c1 do in these assays?
Shiga inhibitor: -3; FMDV inh: -12%; CHX counter: -1; HCV inhibitor: -24%

Results for C=CCc1cc(Cl)ccc1OCCn1ccnc1 ?
Lassa entry inh: 23%[46.1 µM]; Shiga inhibitor: -11; FMDV inh: -26%; CHX counter: -2; Marburg entry inh: inconclusive; HCV inhibitor: inconclusive

Results for Oc1oc(-c2ccco2)nc1C=Nc1ccccc1 ?
Lassa entry inh: 4%; Shiga inhibitor: 99*; CHX counter: 19*; Marburg entry inh: 7%; HCV inhibitor: -12%

What do the screens show for `CCN(Cc1cn2cccnc2n1)C1CCCCC1`?
Lassa entry inh: 5%[46.1 µM]; Shiga inhibitor: 13; FMDV inh: -9%; CHX counter: -4; Marburg entry inh: 10%[46.1 µM]; HCV inhibitor: -10%

What do the screens show for `CC(=O)Nc1cccc(NC(=O)c2ccccc2Cl)c1`?
FMDV inh: -24%

How did O=C(NCc1ccccc1)c1ccc(Br)cc1Br do in these assays?
Lassa entry inh: -3%; Shiga inhibitor: active; FMDV inh: 58%; CHX counter: 23*; Marburg entry inh: 17%; HCV inhibitor: 3%

How did O=C(NCc1ccccc1C(F)(F)F)C12CN(Cc3ccccc3)CC1C(c1ccc([N+](=O)[O-])cc1)=NO2 (configuration not stated) do in these assays?
Shiga inhibitor: 41; FMDV inh: 28%; CHX counter: 18*; HCV inhibitor: inconclusive

What do the screens show for `O=C(CNC(=O)c1cccc(F)c1)N/N=C/c1cc(Br)ccc1OC(=O)/C=C/c1ccco1`?
Lassa entry inh: inconclusive; Shiga inhibitor: 14; FMDV inh: -16%; CHX counter: -2; Marburg entry inh: 18µM*; HCV inhibitor: 7.9µM*

What do the screens show for `COc1cccc(C(=O)/C=C/Nc2ccc(S(=O)(=O)Nc3cnc4ccccc4n3)cc2)c1`?
Lassa entry inh: -4%; Shiga inhibitor: 98*; FMDV inh: 55%; CHX counter: 69*; Marburg entry inh: inconclusive; HCV inhibitor: 0%

What do the screens show for `CN1CCc2c(OCc3ccc(F)cc3)cccc2C1=O`?
Lassa entry inh: -19%; Shiga inhibitor: -10; FMDV inh: -9%; CHX counter: -2; Marburg entry inh: -21%[46.1 µM]; HCV inhibitor: inconclusive

How did CC1CCN(Cc2nc(Cl)c3c4c(sc3n2)CCC4)CC1 do in these assays?
Shiga inhibitor: 33; FMDV inh: -3%; CHX counter: 25*; HCV inhibitor: -2%

What do the screens show for `O=C(/C=C/Nc1ccc(F)c(Cl)c1)c1ccco1`?
Lassa entry inh: 20%; Shiga inhibitor: 142*; FMDV inh: -4%; CHX counter: 68*; Marburg entry inh: inconclusive; HCV inhibitor: inconclusive

Results for NC(=O)[C@@H]1CCCN1C(=O)c1cc(COc2ccc(F)cc2F)on1 ?
Shiga inhibitor: 19; FMDV inh: 37%; CHX counter: 21; HCV inhibitor: 5%

Results for Cn1cc(CNCc2cnc3ccccn23)c(-c2ccc(Oc3ccccc3)cc2)n1 ?
Lassa entry inh: inconclusive; Shiga inhibitor: -6; FMDV inh: -11%; CHX counter: -1; Marburg entry inh: inconclusive; HCV inhibitor: inconclusive

What do the screens show for `CN(C)CCCN(C(=O)c1ccc2c(c1)CCCC2)c1nc2ccc(Cl)cc2s1`?
Lassa entry inh: inconclusive; Shiga inhibitor: -3; FMDV inh: 28µM*; CHX counter: -8; Marburg entry inh: inconclusive; HCV inhibitor: 7.9µM*
